In PubChem BioAssay:
Unmarked numbers belong to inactive results. No rule for the calls is given here.

Each compound was assayed against Lethal factor (Bacillus anthracis) (UniProt P15917) (assay: Bacillus anthracis lethal factor inhibition, microsphere flow cytometry protease assay, validation at 10 µM (AID 588461)). Conditions: multiplex microsphere protease cleavage assay, hits give high values.

| SMILES | inhibition [%] |
| --- | --- |
| Nc1c2c(nc3ccccc13)CCCC2 | -0.3 |
| CNCCCC1c2ccccc2C=Cc2ccccc21 | -1 |
| COc1ccc(CCN2CCC(Nc3nc4ccccc4n3Cc3ccc(F)cc3)CC2)cc1 | 1.2 |
| CN(C)c1ccc(Nc2c3c4c(cccc4n(C)c2=O)C(=O)c2ccccc2-3)cc1 | -18.1 |
| COc1ccc(-c2csc(-c3cccnc3)n2)cc1C | -5.1 |
| COc1ccc(CCN2CNc3c(c(=O)n(C)c(=O)n3C)C2)cc1OC | 4.8 |
| COc1ccc2c(CC(=O)NCC3CCC(C(=O)O)CC3)cc(=O)oc2c1 (stereo not given) | 3.6 |
| CC(C)c1ccc(NC(=O)CNS(=O)(=O)c2ccc(F)cc2)cc1 | 2.8 |
| Cc1cccc(OCC(=O)Nc2ccc(C(=O)NCC(C)C)cc2)c1 | -4.3 |
| Cc1ccc2c(c1)C(O)(C1COC(C)(C)CC1=O)C(=O)N2C (stereo not given) | -0.8 |
| COCC(C)NC(=O)c1ccc(CN2CCc3ccccc3C2)cc1 (stereo not given) | -7.8 |
| O=C(CCCN1C(=O)/C(=C\c2cccc(Br)c2)SC1=S)Nc1cccnc1 | 2.4 |
| CCC(=O)Nc1ccc(C(=O)N2CCN(C(=O)c3ccco3)CC2)cc1 | -2.7 |
| O=C(NC(CO)Cc1ccc([N+](=O)[O-])cc1)C(Cl)Cl (stereo not given) | -1.4 |
| O=Cc1ccccc1Oc1ccccc1 | -0.3 |
| COc1cc(OC)c(C(=O)CCCN2CCCC2)c(OC)c1 | -2.6 |
| CN(C)CCN(Cc1cccs1)c1ccccn1 | -1.6 |
| Nc1cccc2c1nnn2C1OC(CO)C(O)C(O)C1O (stereo not given) | 3.5 |
| COc1ccc(CNC(=O)c2cc3c(=O)n4ccccc4nc3n(Cc3cccnc3)c2=N)cc1 | -1.9 |
| O=C(O)c1ccccc1OCCOc1ccccc1 | 7.2 |

| SMILES | inhibition [%] |
| --- | --- |
| COc1ccc(CC(=O)NCC2(c3ccc(OC)c(OC)c3)CCOCC2)cc1 | -1.6 |
| O=C(O)Cc1ccc(O)c(F)c1 | -3.6 |
| O=c1[nH]cnc2[nH]ncc12 | -1.1 |
| COc1ccc2oc(C)c(C(N)=O)c2c1 | -0.4 |
| COc1ccc(NC(=O)N2CCCCC2c2cccnc2)cc1 (stereo not given) | -0.9 |
| NS(=O)(=O)c1ccc(CNC(=O)c2cc(-c3ccccc3)nc3ccccc23)cc1 | -4.8 |
| OCCN1CCN(CCCN2c3ccccc3Sc3ccc(Cl)cc32)CC1 | 1.2 |
| CC(=O)O[C@]1(C(C)=O)CC[C@H]2[C@@H]3C[C@H](C)C4=CC(=O)CC[C@]4(C)[C@H]3CC[C@@]21C | -5.5 |
| CCOC(=O)c1cccc(P(C)(C)=O)c1 | -5 |
| Cc1oc2cc(O)ccc2c(=O)c1Oc1ccccc1Br | -0.7 |
| CC(=O)[C@H]1[C@H](C#N)C[C@H]2[C@@H]3CC=C4C[C@@H](O)CC[C@]4(C)[C@H]3CC[C@@]21C | 4.8 |
| COCC1CCCN(Cc2cn[nH]c2-c2cc3ccccc3o2)C1 (stereo not given) | -3.9 |
| C=C(C)[C@@H]1CC=C(CN2CCC(N3CCC(C(=O)N4CCCC4)CC3)CC2)CC1 | -0.3 |
| CC(C)(S)[C@@H](N)C(=O)O | 1.1 |
| CCn1cc(C(=O)O)c(=O)c2ccc(C)nc21 | -3.9 |
| O=C(/C=C/c1ccccc1)NC(=O)c1ccccc1O | -5.7 |
| CC12CN3CC(C)(CN(C1)C3c1ccc([N+](=O)[O-])o1)C2 (stereo not given) | -5.6 |
| Cc1ccccc1C(=O)Nc1ccccc1C(=O)NCC(C)C | 1.2 |
| CCOC(=O)/C=C1\NC(C)(C)Cc2cc(OC)c(OC)cc21 | -2.8 |
| CN(C)c1ccc(CNCCC(Cc2ccccc2)c2ccco2)cc1 (stereo not given) | -8.8 |
